Bioassay records from PubChem.
S2 tox: cell viability loss in ATXN counter-screen; S2 cells (HEK-293 line with an ATXN2-luciferase reporter) viability, CellTiter-Fluor protease fluorescence, 24 h; Potency, µM (series often up to 56.7 µM), hits mostly cytotoxic; 400,000 tested, 0.49% active; note: nearly all actives have a fitted effect of over 40% in size
TDP1 cell noCPT: qHTS for Inhibitors of human tyrosyl-DNA phosphodiesterase 1 (TDP1): qHTS in cells in absence of CPT | Potency, µM (highest dose often 46.2 µM), without a hit: at the top dose activity change, negative = growth inhibition, actives largely listed as inhibitors | 420,000 tested, 15% active | DT40 Tdp1-/- hTDP1 cells, no CPT, ATP luminescence, 48 h; note: % is set by controls: 0 for no effect and ±100 for the full control effect; nearly all actives have a fitted effect of over 55% in size
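Chicken DT40 Tdp1-/- cells stably complemented with human TDP1 were seeded at 400 cells/well with DMSO in place of 20 nM camptothecin. After compound pinning, cells grew at least 48 hr at 37 °C; viability read by CellTiter-Glo luminescence.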
TGFb inhibitor: blocks TGF-b signaling; Potency, µM (series often up to 46.1 µM), inactives show at the highest dose activity, negative = inhibition, most hits filed as inhibitors; HepG2 CAGA-GFP TGF-b/SMAD3 reporter, GFP fluorescence, 18 h; TGF-beta stimulated, 500 pg/mL final; 410,000 tested, 1.2% active; note: % is set by controls: 0 for no effect and ±100 for the full control effect; nearly all actives have a fitted effect of over 65% in size
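Inhibition was scored as loss of TGF-beta-induced (500 pg/mL final, 18 hours, 37 degrees C) GFP in HEPG2 cells carrying a CAGA-GFP reporter, in DMEM with 1% FBS. Well GFP was summed per cell; Activity was normalised to unstimulated and stimulated DMSO wells, then concentration-response fitting.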
TDP1 cell CPT: growth inhibition of DT40 Tdp1-/-;hTDP1 cells with camptothecin (screen for TDP1 inhibitors); 420,000 tested, 12% active; AID 686979; chicken DT40 Tdp1-/-;hTDP1 cells + 20 nM CPT, ATP luminescence, 48 h; Potency, µM (titrated, usually from 46.2 µM), for inactives: at the top dose activity change, negative = growth inhibition, actives largely listed as inhibitors; note: % is set by controls: 0 for no effect and ±100 for the full control effect; nearly all actives have a fitted effect of over 55% in size
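Chicken DT40 Tdp1-/- cells complemented with human TDP1, 400 cells/well, exposed to compounds plus 20 nM camptothecin for at least 48 h at 37 C; viability read as ATP content by CellTiter-Glo luminescence.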
HepG2 tox: HepG2 cytotoxicity, counter-screen for TGF-b inhibitors. HepG2 CAGA-GFP viability, ATP luminescence, 18 h. Potency, µM (top dose mostly 46.1 µM), for the others: at the top dose activity change, negative = cytotoxicity, most hits filed as cytotoxic. 410,000 tested, 0.76% active
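CellTiter-Glo luminescence gave cytotoxicity after 18 hours at 37 degrees C. The cells were HepG2 CAGA-GFP in 1% FBS DMEM, stimulated with 500 pg/mL TGF-beta after compound addition. %Activity was normalised to no-cell wells (complete cell-killing) and DMSO (no toxicity), and curves were fitted and classified.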
ATXN2 expr inh: inhibitors of ATXN2 expression. HEK-293 ATXN2-luciferase reporter, luminescence, 24 h. Potency, µM (top dose mostly 57 µM), without a hit: top-dose activity change, negative = inhibition, actives largely listed as inhibitors. 360,000 tested, 0.72% active. AID 1745845; note: % is set by controls: 0 for no effect and ±100 for the full control effect; nearly all actives have a fitted effect of over 55% in size
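qHTS (up to 57 uM final) was run with 24 h compound exposure of reporter cells at 37 °C. Each well was multiplexed: SteadyGlo luminescence measured ATXN2-luciferase expression after a fluorogenic Gly-Phe-AFC viability readout (25 uM final).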
An asterisk follows results filed as active; i = inactive; ? = inconclusive; nt = not tested or not shown; [ ] = remark or other dose. The list is not random: actives were taken first. Their share in the collection is about 17%. Calls come from the whole dose curve; as a rule, active = well fitted curve in the direction sought with a large enough effect; inconclusive = small, poorly fitted or top-dose-only effect, or another doubt; inactive = no such curve, though single readings can be large; an effect the other way counts as inactive or inconclusive. Potency is the fitted concentration of half-maximal effect.

SMILES | S2 tox | TDP1 cell noCPT | TGFb inhibitor | TDP1 cell CPT | HepG2 tox | ATXN2 expr inh
Cc1noc(C)c1S(=O)(=O)Nc1ccc2c(c1)C(=O)N([C@@H](C)CO)C[C@@H](C)[C@@H](CN(C)CC1CCCCC1)OCCCC[C@@H](C)O2 | ? | 15µM* | -2% | 23µM* | -50% | ?
COCCN(C(=O)COC(=O)CCc1c[nH]c2ccccc12)c1c(N)n(Cc2ccccc2)c(=O)[nH]c1=O | i | 7% | 2% | 5% | 1% | 7%
Cc1cccc(N=c2oc3cc(O)ccc3cc2C(N)=O)c1 | nt | 15µM* | ? | ? | -20% | 6%
O=c1c2ccccc2nc(COc2ccccc2)n1/N=C/c1cc([N+](=O)[O-])ccc1O | ? | 13µM* | -24% | 6.5µM* | -26% | ?
N#Cc1ccccc1OCC(=O)Nc1nc(-c2ccccn2)cs1 | ? | 5.2µM* | 0% | 2.9µM* | 0% | nt
CN(c1ccccc1)c1ccc(/C=C(\C#N)c2nnc3n2CCCCC3)cc1[N+](=O)[O-] | i | 12µM* | 0% | 18µM* | -34% | 13%
Cc1coc2cc3oc(=O)c(CCC(=O)N4CCCCC4)c(C)c3cc12 | i | 21µM* | -16% | 13µM* | -33% | 1%
O=C(CCCN1C(=O)/C(=C/c2cccs2)SC1=S)NNC(=O)c1ccc(F)cc1 | ? | ? | ? | 26µM* | -53% | -4%
CCC(Oc1ccc(Br)cc1Cl)C(=O)Nc1nnc(C2CC2)s1 (stereo not given) | i | -24% | ? | -15% | 15% | 6%
O=C(CCN1C(=O)S/C(=C\c2ccccc2)C1=O)NC1CCS(=O)(=O)C1 (stereo not given) | i | -16% | 18% | ? | 3% | 9%
C[C@@H]1CCCCO[C@H](CN(C)Cc2ccc(C(=O)O)cc2)[C@@H](C)CN([C@H](C)CO)C(=O)c2cc(N(C)C)ccc2O1 | i | -8% | -4% | -17% | -26% | 3%
CCOC(=O)c1ccc(NC(=O)c2cn(-c3ccccc3)nc2-c2ccc(OC)c(OC)c2)cc1 | i | ? | 2% | ? | -2% | -5%
CCOC(=O)C1CCCN(C(=O)c2ccc(OC)cc2)CC1 (stereo not given) | i | 0% | -2% | -20% | 7% | 9%
Cc1ccc(C(=O)NCC(=O)NC23CC4CC(CC(C4)C2)C3)cc1 | i | 3% | -8% | -3% | -9% | 39%
c1ccc(C[n+]2ccc3ccccc3c2)cc1 | i | 16µM* | 5% | 10µM* | -15% | -19%
COc1ccc(C(=O)Nc2ccnn2C2CCN(C3CCC3)CC2)cc1 | i | 13% | 6% | 5% | 5% | -11%
Cc1ccc(NC(=O)[C@@H](NC(=O)c2cccc(S(=O)(=O)N3CCOCC3)c2)C(C)C)cc1C | i | 12µM* | -21% | ? | -26% | -14%
COC(=O)CCCC1=CC2=C(c3ccccc3)C(=O)C(C)(OC(=O)C3CCCC3)C(=O)C2=CN1Cc1ccc2c(c1)OCO2 (stereo not given) | i | ? | -17% | 23µM* | -5% | -11%
Fc1ccc2[nH]c3c(NCc4ccccc4)ncnc3c2c1 | i | 5.2µM* | ? | 5.2µM* | -32% | ?
COc1ccc(C(C#N)=Cc2ccc(N(C)CCC#N)cc2)cc1 | i | 26µM* | 1% | 23µM* | -7% | nt
CNNCc1ccc(C(=O)NC(C)C)cc1 | i | ? | 20% | ? | -9% | 7%
Cc1cc(C)cc(NC(=O)CSc2nnc(CNC(=O)c3ccco3)n2C)c1 | i | 29µM* | 11% | ? | -4% | 0%
Cc1cc(C(=O)C(=O)N(C)C)c(C)n1-c1ccc([N+](=O)[O-])cc1 | i | -25% | ? | -20% | 2% | -19%
c1ccc(COc2ccc(OCCCNC3CCCC3)cc2)cc1 | i | 21µM* | ? | ? | -68% | 2%
O=C(Nc1cccc(Cl)c1)c1ccc(NCCCN2CCOCC2)c([N+](=O)[O-])c1 | ? | 29µM* | ? | ? | -40% | ?
SMILES | S2 tox | TDP1 cell noCPT | TGFb inhibitor | TDP1 cell CPT | HepG2 tox | ATXN2 expr inh
O=C1c2ccccc2-c2onc3ccc(NCCCn4ccnc4)c1c23 | ? | ? | ? | 15µM* | -55% | ?
CC(C)CCSc1nnc(N)s1 | i | 17% | -17% | -1% | -2% | nt
CCn1c(=O)cc(SCC(=O)NCc2ccc(F)cc2Cl)c2ccccc21 | i | ? | -27% | ? | -29% | 13%
COc1cc(/C=N/NC(=O)c2cc(C)oc2C)ccc1O | i | -16% | 3% | -10% | -10% | 1%
CCCCCCSc1ccc([C@H]2N[C@@](Cc3ccccc3)(C(=O)OC)[C@H]3C(=O)N(CC)C(=O)[C@@H]23)cc1 | i | 18µM* | 4% | ? | -2% | -1%
O=C(COC(=O)c1ccccc1OC(F)F)Nc1ccc(N2CCCCC2)cc1 | i | -16% | -9% | -8% | -20% | -8%
COCCCNC(=S)NCCNc1nc2cc(C)cc(C)c2cc1C#N | i | ? | 14% | ? | 11% | -14%
CC(C)CC(=O)Nc1c2c(nn1-c1ccc([N+](=O)[O-])cc1)CS(=O)(=O)C2 | ? | 20% | 4% | 8% | 2% | -21%
CCOc1ccc(C(=O)Nc2sc3c(c2C(=O)OC)CC(C)(C)NC3(C)C)cc1 | i | 16µM* | 12% | ? | -10% | -4%
CC[C@@H](C)CN1C(=O)N[C@@H](c2ccccc2)C(C(C)=O)=C1C | i | -24% | -2% | -28% | -1% | 3%
Cc1ccc(CN2CCN(C3CCN(C(=O)c4ccc(C)cc4)CC3)C(=O)C2=O)cc1 | i | 3% | -28% | 11% | -1% | -4%
Cc1ccc(S(=O)(=O)Nc2ccc3c(c2)C(=O)NC3=O)cc1[N+](=O)[O-] | i | -10% | -3% | -10% | 0% | 8%
CC(C)C[C@H](NC(=O)c1[nH]cnc1C(=O)N[C@@H](Cc1ccccc1)C(=O)OCc1ccccc1)C(=O)OCc1ccccc1 | ? | ? | -25% | ? | -30% | -2%
O=S(=O)(c1ccccc1)N1CCN=C1SCc1c(F)cccc1Cl | i | ? | ? | 13µM* | 13% | 9%
Cc1cccc(C)c1NC(=S)N/N=C/c1ccccc1C(=O)O | i | 2% | 6% | 3% | -4% | 14%
COc1cc(CC(CC(=O)c2ccc3c(c2)OCO3)C(=O)O)cc(OC)c1OC (stereo not given) | i | 1% | 4% | 15% | -28% | -3%
N#CC1=C(N)N2C(=C(C#N)C1c1ccc(Br)cc1)Nc1ccccc12 (stereo not given) | nt | 3.3µM* | 2.8µM* | 6.5µM* | -43% | ?
CCN(CC)c1ccc2c(c1)OC(N)=C(C#N)C2c1cccnc1 (stereo not given) | i | 0.037µM* | 19% | 0.021µM* | -38% | -6%
COc1ccccc1C(CNC(=O)CN1C(=O)NC(C)(c2ccc3ccccc3c2)C1=O)N1CCCC1 (stereo not given) | i | ? | -20% | ? | -30% | -13%
